According to PubChem BioAssay (Tox21):
Inconclusive results are not listed. Activity calls are given as the source filed them. The call rests on the fitted dose curve; in most records, active means well fitted cell-killing curve with a large enough effect in the repeat runs; inconclusive means weak or mixed curves, or effect the other way; inactive means flat fitted curve, though single readings scatter.

Assay: qHTS assay to identify small molecule antagonists of the retinoid acid receptor (RAR) signaling pathway - cell viability counter screen (AID 1159551); further: nearly all actives have a fitted effect of over 35% in size
Details: C3RL4 cells viability, ATP luminescence (CellTiter-Glo), 6 h; series mostly up to 92.4 µM
From the text: U.S. Tox21 Program National Center for Advancing Translational Sciences [NCATS] NIH Chemical Genomics Center [NCGC] U.S. Environmental Protection Agency [EPA] National Institutes of Environmental Health Sciences [NIEHS] National Toxicology Program [NTP] U.S. Food and Drug Administration [FDA] Tox21 Assay Overview: All-trans Retinoic acid (atRA) is the potent natural metabolite of retinol and plays an important role in normal embryonic development and maintenance of cellular phenotype in adult animals. atRA is the activating ligand for the retinoic acid receptors (RARs) which form heterodimers with retinoid X receptors (RXRs) on the retinoic acid response element (RARE). Through activation of the RAR/RXRs nuclear receptors, atRA regulates the transcription of a large number of protein-coding genes and regulatory RNAs. Intracellular levels of atRA are controlled by the retinol signaling pathway (RSP) that regulates the biosynthesis and catabolism of atRA to maintain physiological levels. Chemicals that interfere with the RSP can cause abnormal intracellular levels of atRA and therefore are potential developmental toxicants. To assess compounds for the potential adverse effect on embryonic development through interfering with retinol signaling, a cell-based RARE luciferase reporter gene assay was used. C3RL4 cell line (OARSA/CFSAN/FDA, Laurel, MD) was used to screen Tox21 10K compound library for identifying inhibitors of the RSP. Also cytotoxicity was assessed by determining the viability of cells based on the quantitation of ATP.
Tox21 Assay Protocol Summary: C3RL4 cells were seeded at 1,000/well in 4 uL of assay medium into white solid 1,536-well tissue culture plates (Greiner Bio-One North America Inc. Monroe, NC) using a Multidrop Combi (Thermo Scientific, Waltham, MA) dispenser. After incubation at 37 C and 5% CO2 for an overnight, 23 nL of compounds dissolved in DMSO, positive control or DMSO only were transferred by a Pintool station (Kalypsys, San Diego, CA). One ul of 1 uM (final concentration) of Retinol was added right after the compound addition by using a Flying Reagent Dispenser (FRD) (Aurora Discovery, San Diego, CA). After 6 hr incubation at 37 C and 5% CO2, 5 uL of CellTiter-Glo reagent (Promega Corporation, Madison, WI) was added to each assay plate using an FRD. Luminescence was quantified on a ViewLux plate reader (PerkinElmer, Waltham, MA) after 30 min incubation at room temperature.

Compound | outcome
C=C(C)CCl | inactive
O=c1ccc(=O)[nH][nH]1 | inactive
OC(O)C(Cl)(Cl)Cl | inactive
O=c1[nH]c(=O)[nH]c(=O)[nH]1 | inactive
O=S(=O)(c1ccc(Cl)cc1)c1cc(Cl)c(Cl)cc1Cl | inactive
O=Cc1cccc(Oc2ccccc2)c1 | inactive
C1CN2CCN1CC2 | inactive
Oc1ccccc1Cl | inactive
CC(C)(Cl)Cl | inactive
CCCCN(CC)C(=O)SCCC | inactive
Cn1cc(-c2ccccc2)c(=O)c(-c2cccc(C(F)(F)F)c2)c1 | inactive
CCNc1nc(NC(C)C)nc(SC)n1 | inactive
Cc1ccc([N+](=O)[O-])cc1C | inactive
Nc1ccc(Oc2ccc(N)cc2)cc1 | inactive
CCOC(=O)c1ccccc1C(=O)OCC | inactive
O=C1CCCN1 | inactive
O=[N+]([O-])c1ccccc1 | inactive
CCOP(=S)(OCC)SCCSCC | inactive
CCC(C)(CC)c1cc(NC(=O)c2c(OC)cccc2OC)on1 | inactive
COc1ccc2c3c1O[C@H]1[C@@H](O)C=C[C@H]4[C@@H](C2)N(C)CC[C@@]341 | inactive

Compound | outcome
Nc1ccc(Br)cc1 | inactive
CC(C)=C[C@@H]1[C@@H](C(=O)OCc2coc(Cc3ccccc3)c2)C1(C)C | inactive
CCCC1COC(Cn2cncn2)(c2ccc(Cl)cc2Cl)O1 (stereo not given) | inactive
CCC12COCN1COC2 | inactive
O=NN1CCCCCCC1 | inactive
O=[N+]([O-])c1ccc([As](=O)(O)O)cc1 | inactive
O=C(O)c1ccccn1 | inactive
CC(C)(C)C(O)(CCc1ccc(Cl)cc1)Cn1cncn1 (stereo not given) | inactive
CN(C)CCO | inactive
NCCc1ccc(O)cc1 | inactive
C=CCO | inactive
CCCCCCCCCCCC#N | inactive
CC(C)NC(=O)N1CC(=O)N(c2cc(Cl)cc(Cl)c2)C1=O | inactive
O=c1n(Cl)c(=O)n(Cl)c(=O)n1Cl | inactive
CC(Oc1ccc(Cl)cc1Cl)C(=O)O (stereo not given) | inactive
CC(C)C1(C)N=C(c2nc3ccccc3cc2C(=O)O)NC1=O (stereo not given) | inactive
CN1C(=O)CN=C(c2ccccc2)c2cc(Cl)ccc21 | inactive
Cc1ccc(N)cc1N | inactive
C#CCN(C)[C@H](C)Cc1ccccc1 | inactive
CC(=O)C=C(C)C | inactive
